These results are taken from article PMC7862700, “An all-to-all approach to the identification of sequence-specific readers for epigenetic DNA modifications on cytosine”.

Common to all, as to assay: DAPPL (digital affinity profiling via proximity ligation, sequencing); 10 mM Tris-HCl pH 7.5, 50 mM NaCl, 1 mM DTT, 4% glycerol, room temperature, 30 min; GST-TFs on glutathione beads, 16-mer random dsDNA library, 0.1% formaldehyde crosslink after washing; high values mean tight binding
Common to all, as to conditions: protein: recombinant; tags: N-terminal GST; dsDNA, one strand shown

Test [1] has as its target T1, ERF (Homo sapiens, UniProt P50548 1-548).
T1 sequence: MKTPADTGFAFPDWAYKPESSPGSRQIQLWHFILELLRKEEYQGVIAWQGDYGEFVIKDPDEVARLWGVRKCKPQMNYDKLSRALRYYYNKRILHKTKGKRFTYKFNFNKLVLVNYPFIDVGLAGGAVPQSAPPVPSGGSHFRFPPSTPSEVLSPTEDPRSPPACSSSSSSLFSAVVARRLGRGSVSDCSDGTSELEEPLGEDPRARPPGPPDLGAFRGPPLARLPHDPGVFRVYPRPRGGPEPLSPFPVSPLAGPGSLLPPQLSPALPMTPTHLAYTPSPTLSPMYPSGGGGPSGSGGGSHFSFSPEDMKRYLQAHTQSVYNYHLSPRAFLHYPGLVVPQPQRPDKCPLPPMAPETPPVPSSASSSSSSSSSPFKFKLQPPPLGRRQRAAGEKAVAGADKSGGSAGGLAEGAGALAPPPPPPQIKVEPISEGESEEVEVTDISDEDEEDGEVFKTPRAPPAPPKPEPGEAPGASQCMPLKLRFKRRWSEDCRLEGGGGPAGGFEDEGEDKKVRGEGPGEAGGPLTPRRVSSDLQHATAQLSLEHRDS
An outline of the steps:
(§1)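 Pools of DNA-barcoded human transcription factors, expressed in yeast as GST fusions on glutathione beads and combined with a tag-only sample, were incubated with 200 nmole of a 16-mer random double-stranded DNA library. Incubation took 30 min at room temperature in Tris/NaCl/DTT/glycerol buffer and was followed by washing, 0.1% formaldehyde crosslinking, proximity ligation (BsaI/T4 ligase, 1 h, 37 °C), PCR amplification and sequencing on an Illumina NextSeq500. Binding signal is the ratio of a hexamer's read frequency for a factor to its frequency for the tag-only sample.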

Test [2] addresses T2, ETV3L (Homo sapiens, UniProt Q6ZN32 1-361).
T2 sequence: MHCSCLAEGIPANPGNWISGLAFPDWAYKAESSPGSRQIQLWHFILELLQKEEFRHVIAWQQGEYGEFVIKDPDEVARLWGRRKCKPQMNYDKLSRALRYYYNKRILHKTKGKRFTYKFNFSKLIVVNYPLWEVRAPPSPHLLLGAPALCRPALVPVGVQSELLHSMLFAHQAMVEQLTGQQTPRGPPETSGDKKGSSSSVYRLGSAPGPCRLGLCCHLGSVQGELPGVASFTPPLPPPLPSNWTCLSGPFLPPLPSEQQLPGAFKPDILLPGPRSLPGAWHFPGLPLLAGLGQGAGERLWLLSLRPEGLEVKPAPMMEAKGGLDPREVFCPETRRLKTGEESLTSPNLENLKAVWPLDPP
The method in brief: as §1

The target in test [3] is T3, ETS2 (Homo sapiens, UniProt P15036 1-469).
T3 sequence: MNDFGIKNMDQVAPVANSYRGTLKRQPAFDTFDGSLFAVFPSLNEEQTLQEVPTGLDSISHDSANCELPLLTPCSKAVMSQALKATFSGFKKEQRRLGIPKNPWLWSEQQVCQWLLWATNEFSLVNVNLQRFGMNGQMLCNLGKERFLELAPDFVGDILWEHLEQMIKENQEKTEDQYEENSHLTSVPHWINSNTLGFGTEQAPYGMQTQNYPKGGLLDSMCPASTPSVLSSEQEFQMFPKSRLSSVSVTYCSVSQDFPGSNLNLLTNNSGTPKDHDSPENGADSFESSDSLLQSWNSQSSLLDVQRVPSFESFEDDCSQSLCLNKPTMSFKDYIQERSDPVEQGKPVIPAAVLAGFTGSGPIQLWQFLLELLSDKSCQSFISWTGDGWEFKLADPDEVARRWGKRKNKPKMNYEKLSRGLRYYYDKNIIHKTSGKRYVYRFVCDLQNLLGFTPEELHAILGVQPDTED
An outline of the steps:
as §1

The target of test [4] is T4, SPDEF (Homo sapiens, UniProt O95238 1-335).
T4 sequence: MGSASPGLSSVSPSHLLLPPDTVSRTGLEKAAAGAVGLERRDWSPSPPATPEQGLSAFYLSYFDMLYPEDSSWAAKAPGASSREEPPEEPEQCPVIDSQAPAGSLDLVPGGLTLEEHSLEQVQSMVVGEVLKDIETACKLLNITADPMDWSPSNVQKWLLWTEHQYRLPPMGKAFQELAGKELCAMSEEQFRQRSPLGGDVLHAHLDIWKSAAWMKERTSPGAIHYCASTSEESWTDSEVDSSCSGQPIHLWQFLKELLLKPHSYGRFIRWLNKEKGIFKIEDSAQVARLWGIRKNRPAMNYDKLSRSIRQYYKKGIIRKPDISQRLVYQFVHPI
An outline of the steps: as §1

In test [5] the target is T5, ETV7 (Homo sapiens, UniProt Q9Y603 1-341).
T5 sequence: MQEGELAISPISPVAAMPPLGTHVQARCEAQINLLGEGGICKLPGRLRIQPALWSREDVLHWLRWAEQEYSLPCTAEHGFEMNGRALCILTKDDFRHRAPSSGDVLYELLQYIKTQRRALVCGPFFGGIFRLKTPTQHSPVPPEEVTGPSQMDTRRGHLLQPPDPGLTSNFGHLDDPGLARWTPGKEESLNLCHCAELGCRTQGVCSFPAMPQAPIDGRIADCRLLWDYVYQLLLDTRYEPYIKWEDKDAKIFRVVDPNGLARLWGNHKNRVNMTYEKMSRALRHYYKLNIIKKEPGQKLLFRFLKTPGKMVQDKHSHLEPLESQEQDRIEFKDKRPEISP
The method in brief:
as §1

Test [6] concerns the target T6, ELF5 (Homo sapiens, UniProt Q9UKW6-2 1-255).
T6 sequence: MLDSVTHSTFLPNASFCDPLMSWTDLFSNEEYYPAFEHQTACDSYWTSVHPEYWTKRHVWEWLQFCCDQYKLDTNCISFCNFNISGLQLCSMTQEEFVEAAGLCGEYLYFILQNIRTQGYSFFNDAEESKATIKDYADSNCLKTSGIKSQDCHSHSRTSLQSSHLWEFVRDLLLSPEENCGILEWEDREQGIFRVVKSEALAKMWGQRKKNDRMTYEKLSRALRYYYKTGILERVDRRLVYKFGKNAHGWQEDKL
The method in brief:
as §1

Test [7] addresses T7, ETV3 (Homo sapiens, UniProt P41162-2 1-143).
T7 sequence: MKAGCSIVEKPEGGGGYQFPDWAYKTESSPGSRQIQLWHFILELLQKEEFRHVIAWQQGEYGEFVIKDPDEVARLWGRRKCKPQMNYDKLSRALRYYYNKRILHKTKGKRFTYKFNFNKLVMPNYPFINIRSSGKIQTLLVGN
An outline of the steps:
as §1

Test [8] deals with ETV6 (Homo sapiens, UniProt P41212 1-452). An outline of the steps:
as §1

Sequence of ETV6 (P41212 whole entry): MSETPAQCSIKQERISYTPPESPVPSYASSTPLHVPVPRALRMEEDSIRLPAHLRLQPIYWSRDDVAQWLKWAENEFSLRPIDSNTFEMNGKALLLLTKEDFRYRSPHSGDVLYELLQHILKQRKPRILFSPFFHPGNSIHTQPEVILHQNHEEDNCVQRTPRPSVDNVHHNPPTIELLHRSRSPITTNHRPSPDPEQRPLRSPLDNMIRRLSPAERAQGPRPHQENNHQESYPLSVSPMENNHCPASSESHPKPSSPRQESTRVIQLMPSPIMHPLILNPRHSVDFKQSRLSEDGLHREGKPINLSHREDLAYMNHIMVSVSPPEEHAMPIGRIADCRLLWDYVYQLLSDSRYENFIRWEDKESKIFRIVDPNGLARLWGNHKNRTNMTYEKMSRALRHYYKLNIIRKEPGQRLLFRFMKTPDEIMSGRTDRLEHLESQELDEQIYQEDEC

On to TAACGG, for which the binding signal in test [1] is 1.04 fold enrichment (6-mer frequency, TF over GST control); in test [2], 1.04 fold enrichment (6-mer frequency, TF over GST control); in test [3], 1.1 fold enrichment (6-mer frequency, TF over GST control); in test [4] it was 1.1 fold enrichment (6-mer frequency, TF over GST control); in test [5], 1.06 fold enrichment (6-mer frequency, TF over GST control); in test [6], 1.07 fold enrichment (6-mer frequency, TF over GST control). For the same sequence, the binding signal in test [7] was 1.1 fold enrichment (6-mer frequency, TF over GST control); in test [8] it was 1.14 fold enrichment (6-mer frequency, TF over GST control).
Consider TTCTAA, for which the binding signal in test [1] was 1.23 fold enrichment (6-mer frequency, TF over GST control); in test [2], 1.16 fold enrichment (6-mer frequency, TF over GST control); in test [3] it was 1.26 fold enrichment (6-mer frequency, TF over GST control); in test [4] it was 1.22 fold enrichment (6-mer frequency, TF over GST control); in test [5], 1.23 fold enrichment (6-mer frequency, TF over GST control); in test [6] it was 1.17 fold enrichment (6-mer frequency, TF over GST control). The binding signal in test [7] was 1.19 fold enrichment (6-mer frequency, TF over GST control); in test [8], 1.24 fold enrichment (6-mer frequency, TF over GST control).
For CCCTAA, the binding signal is 1.36 fold enrichment (6-mer frequency, TF over GST control) in test [1]; 1.32 fold enrichment (6-mer frequency, TF over GST control) in test [2]; 1.15 fold enrichment (6-mer frequency, TF over GST control) in test [3]; 1.19 fold enrichment (6-mer frequency, TF over GST control) in test [4]; 1.14 fold enrichment (6-mer frequency, TF over GST control) in test [5]; 1.19 fold enrichment (6-mer frequency, TF over GST control) in test [6]. Further, the binding signal is 1.2 fold enrichment (6-mer frequency, TF over GST control) in test [7] and 1.08 fold enrichment (6-mer frequency, TF over GST control) in test [8].
For the sequence TAGATT, the binding signal in test [1] is 1.37 fold enrichment (6-mer frequency, TF over GST control); in test [2], 1.31 fold enrichment (6-mer frequency, TF over GST control); in test [3], 1.13 fold enrichment (6-mer frequency, TF over GST control); in test [4], 1.15 fold enrichment (6-mer frequency, TF over GST control); in test [5], 1.22 fold enrichment (6-mer frequency, TF over GST control); in test [6] it was 1.11 fold enrichment (6-mer frequency, TF over GST control). Also, the binding signal in test [7] is 1 fold enrichment (6-mer frequency, TF over GST control); in test [8], 1.17 fold enrichment (6-mer frequency, TF over GST control).
With TGCATG, the binding signal in test [1] was 1.06 fold enrichment (6-mer frequency, TF over GST control); in test [2], 1.27 fold enrichment (6-mer frequency, TF over GST control); in test [3] it was 1.06 fold enrichment (6-mer frequency, TF over GST control); in test [4] it was 1.06 fold enrichment (6-mer frequency, TF over GST control); in test [5] it was 1.06 fold enrichment (6-mer frequency, TF over GST control); in test [6], 1.01 fold enrichment (6-mer frequency, TF over GST control). Moreover, the binding signal in test [7] is 1.1 fold enrichment (6-mer frequency, TF over GST control); in test [8], 1.08 fold enrichment (6-mer frequency, TF over GST control).
Take AATTGG: the binding signal is 1.26 fold enrichment (6-mer frequency, TF over GST control) in test [1]; 1.33 fold enrichment (6-mer frequency, TF over GST control) in test [2]; 1.33 fold enrichment (6-mer frequency, TF over GST control) in test [3]; 1.31 fold enrichment (6-mer frequency, TF over GST control) in test [4]; 1.42 fold enrichment (6-mer frequency, TF over GST control) in test [5]; 1.35 fold enrichment (6-mer frequency, TF over GST control) in test [6]. Besides, the binding signal in test [7] is 1.28 fold enrichment (6-mer frequency, TF over GST control); in test [8] it was 1.44 fold enrichment (6-mer frequency, TF over GST control).
Regarding TGCGGA, the binding signal was 1.14 fold enrichment (6-mer frequency, TF over GST control) in test [1]; 1.3 fold enrichment (6-mer frequency, TF over GST control) in test [2]; 1.35 fold enrichment (6-mer frequency, TF over GST control) in test [3]; 1.38 fold enrichment (6-mer frequency, TF over GST control) in test [4]; 1.22 fold enrichment (6-mer frequency, TF over GST control) in test [5]; 1.46 fold enrichment (6-mer frequency, TF over GST control) in test [6]. Moreover, the binding signal was 1.54 fold enrichment (6-mer frequency, TF over GST control) in test [7] and 1.34 fold enrichment (6-mer frequency, TF over GST control) in test [8].
Take GAACTT: the binding signal in test [1] is 1.56 fold enrichment (6-mer frequency, TF over GST control); in test [2], 1.58 fold enrichment (6-mer frequency, TF over GST control); in test [3] it was 1.61 fold enrichment (6-mer frequency, TF over GST control); in test [4] it was 1.61 fold enrichment (6-mer frequency, TF over GST control); in test [5] it was 1.62 fold enrichment (6-mer frequency, TF over GST control); in test [6], 1.96 fold enrichment (6-mer frequency, TF over GST control). Moreover, the binding signal in test [7] was 1.69 fold enrichment (6-mer frequency, TF over GST control); in test [8], 1.73 fold enrichment (6-mer frequency, TF over GST control).
For CCTCAT, the binding signal in test [1] is 1.32 fold enrichment (6-mer frequency, TF over GST control); in test [2], 1.37 fold enrichment (6-mer frequency, TF over GST control); in test [3], 1.29 fold enrichment (6-mer frequency, TF over GST control); in test [4], 1.31 fold enrichment (6-mer frequency, TF over GST control); in test [5], 1.25 fold enrichment (6-mer frequency, TF over GST control); in test [6], 1.58 fold enrichment (6-mer frequency, TF over GST control). For the same sequence, the binding signal in test [7] is 1.32 fold enrichment (6-mer frequency, TF over GST control); in test [8], 1.39 fold enrichment (6-mer frequency, TF over GST control).
